Bioassay records: PubChem BioAssay, National Center for Advancing Translational Sciences (NCATS)
12-LOX inh – blocks human arachidonate 12S-lipoxygenase. purified 12hLO, xylenol orange hydroperoxide absorbance. Potency, µM (titrated, usually from 108 µM), inactives show at the top dose activity change, negative = inhibition, usual class: inhibitors. 580,000 compounds, 1.1% hits; further: potency means the concentration at half of the fitted maximal effect; on the % scale 0 is the no-effect control and ±100 the full control effect
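Purified human 12hLO at 150 nM in 25 mM Hepes, 0.01% Triton X-100, pH 7.0, preincubated 15 min at room temperature with compound. Reaction started with 40 uM arachidonic acid, 30 min at room temperature. Hydroperoxide measured by Fe-xylenol orange, 573/405 nm absorbance ratio.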
BAZ2B inh – blocks human BAZ2B. Q9UIF8. AlphaScreen BAZ2B-H3K14Ac peptide displacement. Potency, µM (titrated, usually from 114 µM), inactives show at the highest dose activity change, negative = inhibition, actives largely listed as inhibitors. 360,000 compounds, 4.4% hits; further: potency means the concentration at half of the fitted maximal effect; on the % scale 0 is the no-effect control and ±100 the full control effect; nearly all actives have a fitted effect of over 60% in size
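AlphaScreen displacement: compounds (up to 110uM) incubated 30 min at room temperature with a preformed 50 nM BAZ2B/50 nM biotinylated H3K14Ac peptide complex in PBS pH 7.4 with Tween-20. Donor and acceptor beads at 10 ug/mL final added, 20 min light-protected before reading.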
HP1b chromo inh – blocks HP1-beta chromodomain binding to methylated histone tails | P83916 | AlphaScreen HP1-beta / biotin-H3K9me3 peptide binding | Potency, µM (series often up to 114 µM), without a hit: at the top dose activity change, negative = inhibition, most hits filed as inhibitors | 390,000 compounds, 0.56% hits; further: potency means the concentration at half of the fitted maximal effect; nearly all actives have a fitted effect of over 70% in size
Target sequence (P83916 whole entry, looked up): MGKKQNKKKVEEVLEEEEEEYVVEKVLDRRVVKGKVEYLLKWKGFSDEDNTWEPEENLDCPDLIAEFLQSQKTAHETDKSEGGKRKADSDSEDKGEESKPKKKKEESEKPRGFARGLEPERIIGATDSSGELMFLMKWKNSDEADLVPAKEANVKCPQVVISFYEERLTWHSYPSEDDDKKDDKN
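HP1-beta protein (50 nM final) preincubated 30 min at room temperature with biotinylated H3(1-18)K9me3 peptide (50 nM) in PBS pH 7.4, 0.01% Tween-20, then compound added for 30 min. AlphaScreen streptavidin donor/nickel chelate acceptor beads (10 ug/mL final), 30 min dark, luminescence read.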
G9a inh – G9a (human) methyltransferase inhibition | G9a H3K9 monomethylation, AlphaScreen, 2 h | Potency, µM (doses to about 102 µM), without a hit: at the highest dose activity, negative = inhibition, usual class: inhibitors | 350,000 compounds, 8.8% hits; further: potency means the concentration at half of the fitted maximal effect; on the % scale 0 is the no-effect control and ±100 the full control effect; nearly all actives have a fitted effect of over 75% in size
Target sequence (Q96KQ7 913-1193 limits assumed): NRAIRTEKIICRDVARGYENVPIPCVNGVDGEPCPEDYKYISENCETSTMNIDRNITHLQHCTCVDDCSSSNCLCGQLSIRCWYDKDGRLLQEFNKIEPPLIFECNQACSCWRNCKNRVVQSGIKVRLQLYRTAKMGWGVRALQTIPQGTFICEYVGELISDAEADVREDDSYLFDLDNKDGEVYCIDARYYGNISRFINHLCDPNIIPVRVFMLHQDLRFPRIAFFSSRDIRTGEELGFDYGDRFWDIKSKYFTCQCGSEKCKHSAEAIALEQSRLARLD
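Compounds were preincubated with 20 nM G9a for 15 min, after which biotinylated H3K9 peptide (500 nM) and SAM (20 uM) started a 2 h room-temperature reaction. Monomethylated product was quantified by antibody-based AlphaScreen chemiluminescence.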
Sfp inh – inhibitors of Bacillus subtilis Sfp phosphopantetheinyl transferase. Biochemical Sfp PPTase activity, qHTS. Potency, µM, without a hit: largest response in the series, negative = inhibition, hits mostly inhibitors. 310,000 compounds, 3.5% hits;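 further: the enzyme is Sfp with the accession as filed and its product quenches rhodamine fluorescence; potency means the concentration at half of the fitted maximal effect; 0% = enzyme reaction without inhibitor and -100% = no enzyme wells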
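After 15 min at room temperature with compound, 15 nM Sfp received 5 uM rhodamine-CoA plus 12.5 uM BHQ-2-ybbR (50 mM Hepes pH 7.6, 10 mM MgCl2). Rate came from the fluorescence difference over 30 min, ex 525/em 598 nm.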
JMJD2A Tudor – JMJD2A Tudor domain (human) inhibition. O75164. AlphaScreen JMJD2A-Tudor / H3K4me3 peptide binding. Potency, µM (highest dose often 114 µM), for inactives: top-dose activity change, negative = inhibition, most hits filed as inhibitors. 390,000 compounds, 4.4% hits. AID 504339; further: potency means the concentration at half of the fitted maximal effect; on the % scale 0 is the no-effect control and ±100 the full control effect; nearly all actives have a fitted effect of over 50% in size
Sfp inh conf – confirmation of Bacillus subtilis Sfp PPTase inhibitors. shares compounds with Sfp inh. Potency, µM (doses to about 114 µM), for the others: at the highest dose activity change, negative = inhibition, actives largely listed as inhibitors. 380 compounds, 79% hits. AID 2701. Sfp PPTase enzymatic assay, qHTS titration;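 further: potency means the concentration at half of the fitted maximal effect; plate controls were uninhibited Sfp reaction for no effect and no enzyme control for full effect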
Target sequence (Q9F4F7 whole entry, looked up): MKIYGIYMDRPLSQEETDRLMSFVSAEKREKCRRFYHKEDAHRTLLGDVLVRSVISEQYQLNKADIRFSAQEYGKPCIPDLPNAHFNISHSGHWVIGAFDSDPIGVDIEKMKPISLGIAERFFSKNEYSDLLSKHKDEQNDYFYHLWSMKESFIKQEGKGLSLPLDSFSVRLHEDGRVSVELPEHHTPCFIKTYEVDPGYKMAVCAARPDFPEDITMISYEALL
Sfp gel assay – Inhibits Bacillus subtilis Sfp phosphopantetheinyl transferase; shares compounds with Sfp inh; purified Sfp, gel-based phosphopantetheinylation read-out; Potency, µM, hits mostly inhibitors; 210 compounds, 20% hits;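 active means potency below 100 µM; inconclusive means dose-dependent response but potency above 100 µM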;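 further: band intensities scaled against SCH202676 control wells before curve fitting; potency is an IC50 for inhibitors of Sfp transfer activity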
The depositor's hits bear a star; i = inactive; ? = inconclusive; nt = no result given; ! = repeats disagree; [ ] = dose if it differs, or a comment. The list is not random: actives were taken first. Their share in the collection is about 8.7%. Unless noted, the call rests on the fitted dose curve; in most records, active means well fitted curve in the direction sought with a large enough effect; inconclusive means small, poorly fitted or top-dose-only effect, or another doubt; inactive means no such curve, though single readings can be large; an effect the other way counts as inactive or inconclusive.

SMILES	12-LOX inh	BAZ2B inh	HP1b chromo inh	G9a inh	Sfp inh	JMJD2A Tudor	Sfp inh conf	others
COc1cc(S(=O)(=O)N2CCN(Cc3ccccc3)CC2)ccc1Br	0%	4%	18%	45µM*	0%	-11%	nt
Cc1ncsc1CN1CCc2nc(N3CCN(C)CC3)sc2C1	89%	nt	nt	nt	nt	nt	nt
O=C(O)CCC(CNS(=O)(=O)c1ccc(Cl)cc1)C(F)(F)F (stereo not drawn)	-23%	nt	nt	nt	nt	nt	nt
CC(=O)c1cccc(S(=O)(=O)N2CCCC(c3nc(-c4ccc(C)o4)no3)C2)c1 (stereo not drawn)	?	-29%	3%	4µM*	56µM*	-23%	24µM*
CC(C)CCn1nc(C(=O)Nc2ccc(Cl)cc2)c2ccccc2c1=O	10%	nt	nt	nt	nt	nt	nt
N=c1c2c3c(sc2ncn1Cc1ccco1)CCCCC3	-15%	12%	5%	21%[59 µM]	13µM*	-16%	-7%	Sfp gel assay=i
Cc1ccc(N2CCN(C(=O)N3CCOCC3)CC2)cc1C	4%	-4%	29%	?	-11%	-13%	nt
Cc1ccc(C2C(C(=O)c3ccco3)=C(O)C(=O)N2c2nnc(C)s2)cc1 (stereo not drawn)	?	-33%	17%	nt	89µM*	79µM*	nt
Cc1ccc(Nc2cc(C)nc(NCc3ccccc3)n2)cc1	?	-9%	-13%	2%[59 µM]	13µM*	-30%	30µM*	Sfp gel assay=i
O=C(O)CNc1nc(-c2ccccc2)c2cc([N+](=O)[O-])ccc2n1	-23%	79µM*	20%	7.9µM*	6.3µM*	-22%	15µM*	Sfp gel assay=?
O=C(CSc1ccc(-c2cccnc2)nn1)Nc1ccccc1F	?	-3%	15%	nt	-6%	-10%	nt
CNc1ccccc1C(C)(C)c1cc(-c2ccco2)n[nH]1	?	-77%	?	35µM*	56µM*	?	24µM*	Sfp gel assay=i
Cc1cc(C)c(NC(=O)c2cccc(NC(=O)c3ccco3)c2)c(C)c1	0%	3%	51%	21%	14%	-7%	nt
C=CCCC(CN1CCSCC1)Oc1ncc(C)c(N(C)C)n1 (stereo not drawn)	15%	nt	nt	nt	nt	nt	nt
CCOC(=O)NNc1nncc2ccccc12	-13%	-11%	29%	-41%[2.33 µM]	35µM*!	1%	10%[53.7 µM]	Sfp gel assay=?
COc1ccc(CNC(=O)COC(=O)c2ccc(OC)c(S(=O)(=O)N3CCCCCC3)c2)cc1	8%	nt	nt	nt	nt	nt	nt
CC(=O)Nc1ccc(NC(=O)C(c2ccccc2)N2Cc3ccccc3C2=O)cc1 (stereo not drawn)	?	2%	22%	-31%[59 µM]	nt	-6%	nt
CC(Oc1ccc(F)cc1)C(=O)N1CCC(c2nc3ccccc3o2)CC1 (stereo not drawn)	-23%	nt	nt	nt	nt	nt	nt
CCc1c(C)nc2cc(-c3ccc(OC)c(OC)c3)nn2c1N1CCCC1	-10%	3%	12%	3%	6.3µM*	-18%	?
Nc1cccc2cccc(S(=O)(=O)O)c12	-21%	nt	nt	nt	nt	nt	nt
CCc1c(C)nc2cc(-c3cc(OC)cc(OC)c3)nn2c1N1CCCC1	-4%	12%	62%	35%[59 µM]	16µM*	7%	47µM*
CC(OC(=O)CC1CCCCC1)C(=O)Nc1ccc(S(N)(=O)=O)cc1 (stereo not drawn)	-1%	-4%	-2%	-1%[59 µM]	nt	-14%	nt
CCOC(=O)c1c(C)oc2ncn(Cc3noc(-c4cccs4)n3)c(=O)c12	-29%	nt	nt	nt	nt	nt	nt
NC(=O)Cn1c(=O)n(Cc2ccco2)c(=O)c2c3c(sc21)CCCCC3	?	?	-45%	20µM*	10µM*	56µM*	19µM*
COCCNC(=O)c1c(N)sc2c1CCCC2	nt	?	nt	?	14µM*	nt	37µM*
SMILES	12-LOX inh	BAZ2B inh	HP1b chromo inh	G9a inh	Sfp inh	JMJD2A Tudor	Sfp inh conf	others
CCn1c(SCC(=O)NCCc2ccccc2)nnc1-c1cccs1	-20%	8%	22%	3%[59 µM]	4%	-1%	nt
COC(=O)c1c(N2C(=O)CC(Sc3ccccc3C(=O)O)C2=O)sc2c1CCCC2 (stereo not drawn)	?	50µM*	7%	1.4µM*	1.6µM*	-29%	33µM*
Clc1ccc(-c2nn3c(C4COc5ccccc5O4)nnc3s2)cc1 (stereo not drawn)	?	-22%	?	7.1µM*	14µM*	-23%	33µM*
COc1ccc2nc(S(=O)Cc3ncc(C)c(OC)c3C)[nH]c2c1 (stereo not drawn)	22µM*!	32µM*	14µM*	1.4µM*	20µM*!	28µM*	37µM*
O=C(CC1CCCCC1)N1CCC(Cc2nc(-c3ccc(F)cc3)no2)CC1	12%	nt	nt	nt	nt	nt	nt
NCCc1c(-c2ccccc2)n(-c2ccccc2)c2ccccc12	?	22µM*	?	45µM*	16µM*	32µM*	42µM*	Sfp gel assay=i
CC(=O)N(C)C1=C(N2CCOCC2)C(=O)c2ccccc2C1=O	nt	-38%	20%	?	5%	-6%	nt
N#Cc1ccc(CN2CCc3cc(S(=O)(=O)N4CCOCC4)ccc32)c(F)c1	16%	nt	nt	nt	nt	nt	nt
Clc1ccccc1Cn1nnc2c(N3CCCC3)ncnc21	-10%	-1%	25%	-5%	5%	-9%	nt
CCOC(=O)c1nc(NCc2ccccc2)sc1C	?	?	?	3.5µM*	8.9µM*	79µM*	8.3µM*
Cc1ccccc1N1C(S)=C(C#N)C(=O)NC1c1ccco1 (stereo not drawn)	?	?	23%	nt	13µM*	-25%	nt
CNC(=O)c1c(N)sc2c1CCCCC2	nt	-10%	nt	10µM*	20µM*	nt	21µM*
CCCCc1nc(Cl)c(CN2CCCC(COc3ccccc3C(=O)NC3CC3)C2)[nH]1 (stereo not drawn)	22%	nt	nt	nt	nt	nt	nt
COC(=O)C1=C(C)NC(=S)NC1c1cccc(OC)c1 (stereo not drawn)	-25%	nt	nt	nt	nt	nt	nt
CCCCCn1c(=O)[nH]c2cc(C(=O)NCCc3ccc(OC)c(OC)c3)ccc2c1=O	54%	8%	39%	1%	-6%	-10%	nt
O=c1[nH]c(C2CCCN(Cc3cccc(Cl)c3)C2)nc2ccc(F)cc12 (stereo not drawn)	-18%	nt	nt	nt	nt	nt	nt
Cc1cc(C)n2cc(CSc3nc4ccccc4s3)nc2n1	-3%	-3%	36%	?	12%	-5%	nt
